Measured values published in PubChem BioAssay.
A number with no mark means an inactive call. For part of these data: Entries with a potency or affinity are not part of this list. Active and inactive are the calls of the source. Unless noted, how the calls were made is not given here.

What was measured:
[1] = antimalarial activity against Dd2 strain (AID 2302;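 active means growth inhibition above 50% at the single 2 µM test dose, taken to imply half-maximal potency below 2 µM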;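 further: 0% = DMSO untreated growth and 100% = chloroquine plus artemisinin killed control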); conditions: P. falciparum Dd2 in RBCs, LDH growth readout, 72 h; at 2 µM; active compounds read high
[2] = human hepatoma cell viability loss – ATP luminescence, cytotoxicity control for P. falciparum antimalarial project, primary screen (AID 2303;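 active means inhibition above 50%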;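 further: 0% = DMSO wells and 100% = digitonin-killed cells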); conditions: HepG2 viability, 24-48 h, at 10 µM, active compounds read high
[3] = biological target: L-lactate dehydrogenase (Plasmodium falciparum (isolate CDC / Honduras)) (UniProt Q27743); assay: PfLDH activity inhibition – cell lysate, 3D7 strain, counter-screen for P. falciparum growth inhibition project (AID 2304);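 further: 0% = vehicle and 100% = reference inhibitor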; conditions: P. falciparum 3D7 crude extract, LDH APAD/NBT absorbance; at 2 µM; active compounds read high
Sequence of L-lactate dehydrogenase (Plasmodium falciparum (isolate CDC / Honduras)) (Q27743 whole entry, looked up): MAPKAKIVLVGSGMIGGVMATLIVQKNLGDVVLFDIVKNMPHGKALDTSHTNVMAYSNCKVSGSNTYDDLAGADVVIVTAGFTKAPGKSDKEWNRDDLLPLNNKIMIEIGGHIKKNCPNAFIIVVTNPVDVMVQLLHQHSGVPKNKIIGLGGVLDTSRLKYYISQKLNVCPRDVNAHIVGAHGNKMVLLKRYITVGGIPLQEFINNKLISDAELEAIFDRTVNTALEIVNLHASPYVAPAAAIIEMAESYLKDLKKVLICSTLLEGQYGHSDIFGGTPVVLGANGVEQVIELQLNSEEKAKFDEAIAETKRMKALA

[4] = inhibition of 3D7 malaria parasite growth – strain 3D7 (AID 2306);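 further: 0% = DMSO wells and 100% = chloroquine plus artemisinin control wells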; conditions: P. falciparum 3D7 erythrocytic growth, LDH absorbance, 72 h; at 2 µM; active compounds read high
[5] = biological target: Calcium-dependent protein kinase 1 (Plasmodium falciparum (isolate 3D7)) (UniProt P62344); assay: PfCDPK1 kinase inhibitors, biochemical, TCAMS library (AID 1159585; cut-off not given, nearly all actives have IC50 up to about 0.98 µM;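 further: inhibitors leave more ATP so luminescence rises with inhibition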); conditions: recombinant PfCDPK1, Kinase-Glo ATP depletion luminescence
Sequence of Calcium-dependent protein kinase 1 (Plasmodium falciparum (isolate 3D7)) (P62344 whole entry, looked up): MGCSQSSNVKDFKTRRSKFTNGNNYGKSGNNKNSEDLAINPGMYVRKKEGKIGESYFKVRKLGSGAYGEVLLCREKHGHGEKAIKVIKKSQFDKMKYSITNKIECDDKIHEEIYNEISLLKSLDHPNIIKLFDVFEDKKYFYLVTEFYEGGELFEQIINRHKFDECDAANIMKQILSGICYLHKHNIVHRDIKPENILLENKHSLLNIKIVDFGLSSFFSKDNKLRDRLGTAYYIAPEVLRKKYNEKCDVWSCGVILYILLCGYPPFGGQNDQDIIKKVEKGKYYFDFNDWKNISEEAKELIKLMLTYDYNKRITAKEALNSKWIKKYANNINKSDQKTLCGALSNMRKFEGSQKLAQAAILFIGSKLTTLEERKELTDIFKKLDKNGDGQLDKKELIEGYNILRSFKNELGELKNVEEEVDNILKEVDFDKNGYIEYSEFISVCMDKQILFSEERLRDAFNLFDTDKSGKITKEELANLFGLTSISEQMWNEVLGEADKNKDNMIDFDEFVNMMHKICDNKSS

[6] = biological target: Plasmodium falciparum protein kinase 6 (PK6, PF3D7_1337100) (UniProt Q8IDW1); assay: PfPK6 kinase inhibitors, biochemical, TCAMS library (AID 1159586); conditions: recombinant PfPK6, Kinase-Glo ATP depletion luminescence
Sequence of Plasmodium falciparum protein kinase 6 (PK6, PF3D7_1337100) (Q8IDW1 1-305): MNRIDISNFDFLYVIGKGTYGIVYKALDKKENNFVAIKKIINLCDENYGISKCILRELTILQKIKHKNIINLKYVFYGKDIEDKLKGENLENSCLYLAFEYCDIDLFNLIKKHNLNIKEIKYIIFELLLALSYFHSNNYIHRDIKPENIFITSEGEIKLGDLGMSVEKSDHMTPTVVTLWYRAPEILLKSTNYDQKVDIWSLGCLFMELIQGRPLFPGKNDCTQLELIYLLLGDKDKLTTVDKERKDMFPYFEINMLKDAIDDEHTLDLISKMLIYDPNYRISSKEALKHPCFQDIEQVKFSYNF

[7] = biological target: Protein kinase 7 (PK7), Plasmodium falciparum 3D7 (PF3D7_0213400) (UniProt Q7YTF7); assay: inhibition of Plasmodium PK7 catalytic activity – biochemical, TCAMS antimalarial set, Kinase-Glo luminescence (AID 1159587); conditions: recombinant PfPK7, Kinase-Glo ATP depletion luminescence
Sequence of Protein kinase 7 (PK7), Plasmodium falciparum 3D7 (PF3D7_0213400) (Q7YTF7 1-343): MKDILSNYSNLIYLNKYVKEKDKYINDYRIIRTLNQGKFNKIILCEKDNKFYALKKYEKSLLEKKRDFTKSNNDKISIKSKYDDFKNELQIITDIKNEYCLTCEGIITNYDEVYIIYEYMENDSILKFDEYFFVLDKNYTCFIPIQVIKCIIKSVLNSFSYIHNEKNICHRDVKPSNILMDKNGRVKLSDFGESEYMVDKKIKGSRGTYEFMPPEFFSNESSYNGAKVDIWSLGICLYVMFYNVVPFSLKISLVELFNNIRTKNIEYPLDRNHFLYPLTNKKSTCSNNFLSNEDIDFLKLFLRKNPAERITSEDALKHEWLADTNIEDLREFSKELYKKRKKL

[8] = biological target: Calcium-dependent protein kinase 4 (Plasmodium falciparum (isolate 3D7)) (UniProt Q8IBS5); assay: PfCDPK4 kinase inhibitors, biochemical, TCAMS library (AID 1159588; cut-off not given, nearly all actives have IC50 up to about 0.91 µM); conditions: recombinant PfCDPK4, Kinase-Glo ATP depletion luminescence
Sequence of Calcium-dependent protein kinase 4 (Plasmodium falciparum (isolate 3D7)) (Q8IBS5 whole entry, looked up): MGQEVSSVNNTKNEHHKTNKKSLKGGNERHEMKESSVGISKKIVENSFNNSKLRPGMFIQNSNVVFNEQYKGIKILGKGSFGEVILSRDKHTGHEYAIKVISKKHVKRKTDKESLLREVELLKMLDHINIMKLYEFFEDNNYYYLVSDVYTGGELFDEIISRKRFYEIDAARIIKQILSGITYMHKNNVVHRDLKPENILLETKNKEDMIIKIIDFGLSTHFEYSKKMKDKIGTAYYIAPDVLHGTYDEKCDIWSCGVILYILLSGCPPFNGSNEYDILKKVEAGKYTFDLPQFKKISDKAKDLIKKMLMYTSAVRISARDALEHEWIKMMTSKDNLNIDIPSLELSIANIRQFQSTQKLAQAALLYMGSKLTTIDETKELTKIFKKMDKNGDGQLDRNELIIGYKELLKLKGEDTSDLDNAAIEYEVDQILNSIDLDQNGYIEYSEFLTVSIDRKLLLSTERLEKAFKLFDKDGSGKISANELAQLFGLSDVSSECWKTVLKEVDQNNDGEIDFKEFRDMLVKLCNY

SMILES | growth inhibition [1] | inhibition [2] | inhibition [3] [%] | growth inhibition [4] | outcome [5] | outcome [6] | outcome [7] | outcome [8]
Cc1cccc2[nH]c(-c3ccc(-c4ccc(CN5CCN(C6CCN(C)CC6)CC5)cc4)cc3)nc12 | 100% (active) | 99% (active) | -5 | 100% (active) | inactive | inactive | inactive | inactive
Cc1cc(NN=Cc2ccccc2Cl)c2ccccc2n1 | 30% | -3% | 2 | 102% (active) | inactive | inactive | inactive | inactive
O=C(Nc1cccc(CN2CCCN(Cc3ccc(O)cc3)CC2)c1)c1cccc(F)c1 | 4% | 22% | -2 | 92% (active) | inactive | inactive | inactive | inactive
O=c1cc(NCCC(CNCc2ccc(Br)o2)NCc2cc(Br)cc(Br)c2)[nH]c2ccccc12 (configuration not stated) | 90% (active) | 2% | 6 | 98% (active) | inactive | inactive | inactive | inactive
Cc1cc(=O)[nH]c(-n2nc(C)cc2NC(=O)C(c2ccccc2)c2ccccc2)n1 | 77% (active) | 31% | -1 | 96% (active) | inactive | inactive | inactive | inactive
O=C(NC1CC1)C1CCN(Cc2cc3ccccc3n2Cc2ccc(Cl)cc2)CC1 | 96% (active) | 16% | -1 | 95% (active) | inactive | inactive | inactive | inactive
CCc1ccc(NC(=O)c2ccc(CN3CCCN(Cc4cccc(Cl)c4)CC3)cc2)cc1 | 2% | 50% (active) | 5 | 84% (active) | inactive | inactive | inactive | inactive
CC(C)COc1ccc(Cl)cc1Cc1nc(-c2nc3ccc(CN4CCN(C)CC4)cc3[nH]2)co1 | 57% (active) | 5% | 7 | 101% (active) | inactive | inactive | inactive | inactive
O=C(NCCCNc1nc2ccccc2[nH]1)c1cccc(OC(F)(F)F)c1 | 27% | 12% | -2 | 102% (active) | inactive | inactive | inactive | inactive
Oc1ccc(-c2nc3c4cc(I)ccc4c4ccc(I)cc4c3[nH]2)cc1 | 51% (active) | -3% | 2 | 98% (active) | inactive | inactive | inactive | inactive
CCN(CC)c1ccc(C(c2ccc(N(CC)CC)cc2)c2cccc([N+](=O)[O-])c2)cc1 | 68% (active) | 39% | -1 | 91% (active) | inactive | inactive | inactive | inactive
CCCCCC(C)C(C)c1cc(O)c2c(c1)OC(C)(C)CC2(O)c1ccccn1 (configuration not stated) | 3% | -2% | -5 | 98% (active) | inactive | inactive | inactive | inactive
CCC(C)(C)NC(=O)C(c1cccc(OC)c1)N(C(=O)CNC(=O)c1cccs1)c1ccc2c(c1)OCCO2 (configuration not stated) | 76% (active) | -7% | -7 | 100% (active) | inactive | inactive | inactive | inactive
COc1cc([N+](=O)[O-])ccc1NC(=O)Nc1ccc(OC(F)(F)F)cc1 | 72% (active) | 14% | 3 | 84% (active) | inactive | inactive | inactive | inactive
O=C(Nc1cccc(CN2CCN(C(=O)c3cccs3)CC2)c1)c1cccs1 | 91% (active) | -2% | 3 | 95% (active) | inactive | inactive | inactive | inactive
CCCCOc1ccc(-c2nc3ccccc3[nH]2)cc1 | 82% (active) | 21% | -1 | 86% (active) | inactive | inactive | inactive | inactive
CCc1cc(CNC2CCN(CCc3c(F)cnc4ccc(OC)nc34)CC2)cc2c1OCCO2 | 94% (active) | 46% | 1 | 100% (active) | inactive | inactive | inactive | inactive
CN1CCCN(Cc2cccc(-c3ccc(NC(=O)c4cccc(C#N)c4)cc3)c2)CC1 | 96% (active) | 27% | -6 | 102% (active) | inactive | inactive | inactive | inactive
CCCCCCOc1ccccc1C(=O)NCCOc1ccc(Cl)cc1 | 37% | 16% | 4 | 84% (active) | inactive | inactive | inactive | inactive
Cc1cc(Nc2ccc(C(C)(C)C)cc2)c2[nH]ncc2n1 | 63% (active) | 31% | 0 | 83% (active) | inactive | inactive | inactive | inactive

SMILES | growth inhibition [1] | inhibition [2] | inhibition [3] [%] | growth inhibition [4] | outcome [5] | outcome [6] | outcome [7] | outcome [8]
c1ccc(CN2CCC(NCc3ccccc3-c3ccc(CNCc4ccc5c(c4)OCO5)cc3)CC2)cc1 | 49% | 26% | 3 | 102% (active) | inactive | inactive | inactive | inactive
Cc1nc(-c2cccc(Nc3nccc(NCC(O)c4ccccc4)n3)c2)cs1 (configuration not stated) | 82% (active) | 43% | 3 | 99% (active) | inactive | inactive | inactive | inactive
CC(C)CCn1c(Sc2ccc(C#N)c([N+](=O)[O-])c2)nnc1-c1ccc(Cl)cc1 | 39% | 25% | -1 | 90% (active) | inactive | inactive | inactive | inactive
OC[C@H]1CCCN1CC#Cc1cc2c(Nc3ccc(OCc4cccc(F)c4)c(Cl)c3)ncnc2s1 | 6% | 13% | -2 | 89% (active) | inactive | inactive | inactive | inactive
Cc1ccc(Nc2ccnc(Nc3ccc(C)c(F)c3)n2)cc1O | 27% | 4% | -4 | 100% (active) | inactive | inactive | inactive | inactive
Cc1ccc([N+](=O)[O-])cc1NC(=O)N(CC(O)c1ccccc1)C1CCCCC1 (configuration not stated) | 98% (active) | 11% | 6 | 100% (active) | inactive | inactive | inactive | inactive
COc1cccc(OC)c1-c1ccccc1NC(=O)N1CCCc2cc(C)ccc21 | 84% (active) | 51% (active) | 5 | 82% (active) | inactive | inactive | inactive | inactive
COc1ccc(-c2nc(NCc3ccccc3)c3cc(OC)c(OC)cc3n2)cc1 | 100% (active) | 15% | -1 | 101% (active) | inactive | inactive | inactive | inactive
COc1cc(NC(=O)/C=C/c2ccccc2OC(F)(F)F)cc(OCCN2CCCCC2)c1 | 6% | 25% | 0 | 96% (active) | inactive | inactive | inactive | inactive
Cc1cccc2[nH]c(-c3cccc(-c4cccc(NC(=O)c5cnn6cccnc56)c4)c3)nc12 | 17% | 14% | -3 | 101% (active) | inactive | inactive | inactive | inactive
COc1ccc2cc(C(=O)NC3CCC(CCN4CCc5cc(C#N)ccc5C4)CC3)[nH]c2c1 (configuration not stated) | -1% | 9% | -10 | 88% (active) | inactive | inactive | inactive | inactive
CCOc1cc(C)ccc1NC1CCN(CCCCNC(=O)c2ccc(NC(=O)c3ccc(Cl)cc3)cc2)CC1 | 70% (active) | 17% | -2 | 101% (active) | inactive | inactive | inactive | inactive
O=C(Nc1ccc(Cl)cc1)Nc1ccc(-c2cccc(-c3nc4ccccc4[nH]3)c2)cc1 | 78% (active) | 69% (active) | -3 | 100% (active) | inactive | inactive | inactive | inactive
CCOc1cc(C=NNc2nc3ccccc3[nH]2)ccc1OCc1ccc([N+](=O)[O-])cc1 | 1% | 2% | -6 | 100% (active) | inactive | inactive | inactive | inactive
CC(C)(C)Nc1cc(C(=O)N[C@@H](Cc2ccccc2)[C@H](O)CNC2CCOCC2)cc(N2CCCCS2(=O)=O)c1 | 98% (active) | -5% | -1 | 99% (active) | inactive | inactive | inactive | inactive
Cc1cccc2[nH]c(-c3ccc(-c4ccc(CN5CCN(c6cnccn6)CC5)cc4)s3)nc12 | 42% | 11% | -6 | 94% (active) | inactive | inactive | inactive | inactive
COc1ccc(CN2CCC2=O)c(OC)c1 | 96% (active) | 0% | -6 | 98% (active) | inactive | inactive | inactive | inactive
CC(CN1CCN(CC(c2ccc(F)cc2)N2CCN(C)CC2)CC1)C(=O)c1ccc(O)cc1 (configuration not stated) | 10% | -2% | -5 | 97% (active) | inactive | inactive | inactive | inactive
O=C(Nc1ccc(-c2nc3ccccc3[nH]2)cc1)c1ccc(S(=O)(=O)N2CCCCCC2)cc1 | 21% | 8% | -6 | 97% (active) | inactive | inactive | inactive | inactive
